# Results from the supplement of paper PMC6805474.
# Tested on: Schistosoma mansoni schistosomula (LE)
# Assay: XTT viability relative to DMSO control; higher = more viable (less active)
# Details: 72 h; 10 µM
# Description: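 XTT/PMS was then added for a further 24 h (72 h total) and A450 was read. % viability = (sample - heat-killed control)/(DMSO control - heat-killed control) x 100, from duplicate wells in two independent experiments.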
# 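For phenotypic severity score (0-4) in this document: visual microscopic scoring of shape, motility and density changes versus 0.5% DMSO solvent controls, one point per descriptor, degeneracy or death scored 4, mean of duplicate wells.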
row,SMILES,XTT viability [%]
1,Nc1ccc2ncnc(Nc3ccc(OCc4cccc(F)c4)c(Cl)c3)c2c1,55.9
2,COc1cccc(-c2nc3c(N4CCCC4)cccc3n2CC2CCCN2)n1 (stereo unspecified),158
3,O=C(Nc1ccccc1)c1ccc(-c2cc3ccncc3cc2OC2CCNCC2)s1,-18.1
4,O=C(NC1CC1)c1ccc(N2CCC(Cc3ccccc3)CC2)nc1,91.1
5,O=C(NCCc1ccn(-c2ccccc2)n1)C1CCCCC1,74.1
6,O=C(NCc1cc(Cl)cc(Cl)c1)c1c(C(F)(F)F)nc2ccccn12,93.7
7,Oc1c(I)cc(I)c2cccnc12,6.58
8,CC(C)C(Oc1cccc2ccccc12)C(=O)O (stereo unspecified),108
9,Cc1cc(O)nc(-n2nc(C)cc2C)n1,93.1
10,Cc1nc(-c2cccc(NCc3ccccc3)c2)[nH]c1C,104
11,COc1cc(CN2CCC3(C=Cc4ccccc43)CC2)cc2c1OCO2,73.9
12,NCCC(O)C(=O)N[C@@H]1C[C@H](N)[C@@H](OC2O[C@H](CN)[C@@H](O)[C@H](O)[C@H]2O)[C@H](O)C1OC1O[C@H](CO)[C@@H](O)[C@H](N)[C@H]1O (stereo partly specified),93.8
13,N=C(N)Nc1ccc(-c2ccc(-c3ccc(N=C(N)N)c(Cl)c3)o2)cc1Cl,89.7
14,CN1CCN(CCCOc2ncc(Nc3ncc(-c4ccc(C(F)(F)F)c(F)c4)nc3C(N)=O)cn2)CC1,5.2
15,NCC(=O)N1CCn2c(nc(-c3ccccc3)c2Nc2ccc3c(c2)OCO3)C1,129
16,O=C(c1ccc(NCCO)cc1)C1C[C@H]1c1ccc(Cl)cc1 (stereo partly specified),93.3
17,CC(=O)NCC1CN(c2ccc(-c3ccc(CNCc4cn[nH]n4)cc3)c(F)c2)C(=O)O1 (stereo unspecified),108
18,CCOc1ccc(-c2nc(NC(=O)CS(=O)(=O)c3ccccc3)sc2C)cc1,61.8
19,O=C(c1ccco1)N(CCCn1ccnc1)c1nc2c(Cl)cccc2s1,46.4

row,SMILES,XTT viability [%]
1,CN1CCC(c2cc(-c3ccncc3)c(-c3ccc(F)cc3)[nH]2)CC1,94.6
2,CCCn1c(NC(=O)c2ccc3ccccc3n2)nc2ccccc21,5.68
3,Nc1ncnc2c1ncn2C[C@@H](O)[C@@H](O)C(=O)O,63.7
4,CC(C)=CCC/C(C)=C\CNCCNC1C2CC3CC(C2)CC1C3 (stereo unspecified),13.5
5,COc1ccc2nc(C)cc(OCC(=O)NCc3ccccc3)c2c1,74.7
6,CN(C)c1cc(NC(=O)Nc2ccccc2)c2ccccc2n1,-13.7
7,Cc1ccc(-c2nc(CN(Cc3ccccn3)C(C)C)cs2)o1,84.4
8,NC(=O)c1cc(Br)ccc1OCCOc1ccccc1,110
9,C[C@H]1c2cccc(O)c2C(=O)C2=C(O)[C@]3(O)C(=O)C(C(N)=O)=C(O)[C@@H](N(C)C)[C@@H]3[C@@H](O)[C@@H]21,165
10,Cc1nc(-c2ccccn2)nc(N(C)CCc2ccccc2)c1Cl,20.7
11,OC[C@H]1O[C@@H](n2c3ccc(Cl)cc3c3c(-c4cc5ccccc5o4)ncnc32)C(O)[C@H]1O (stereo partly specified),93.9
12,O=C(NCc1ccco1)N1CCN(Cc2ccc(Cl)s2)CC1,93.6
13,CC(=O)NCC1CN(c2ccc(-c3ccc(CO)cc3)c(F)c2)C(=O)O1 (stereo unspecified),138
14,CCC(C)NC(=O)c1ccc(NC(=O)C2(c3ccccc3)CCCC2)cc1 (stereo unspecified),90.6
15,Nc1ncc(Br)cc1-c1nc2cc(Cl)cnc2[nH]1,131
16,COc1ccc(C2=NN(C3CCCCCC3)C(=O)[C@@H]3CC=CC[C@H]23)cc1OCCCCOc1ccc(-c2nn[nH]n2)cc1,31
17,CC(C)(C)OC(=O)N1CCN(c2nccc(-c3ccc(-c4ccc(Cl)cc4)s3)n2)CC1,93.7
18,O=C(OCc1ccccc1)N1CCC(c2cc(-c3ccncc3)c(-c3ccc(F)cc3)[nH]2)CC1,124
19,CC(C)NCC(=O)Nc1cccc(C(=O)Nc2cccc(C(F)(F)F)c2)c1,86.7

# Tested on: Schistosoma mansoni schistosomula (NMRI)
# Assay: phenotypic severity score (0-4); higher = more antischistosomal effect, active = 2 or more
# Details: 24 h; 10 µM
row,SMILES,phenotypic severity score
1,Nc1ccc2ncnc(Nc3ccc(OCc4cccc(F)c4)c(Cl)c3)c2c1,4 (active)
2,COc1cccc(-c2nc3c(N4CCCC4)cccc3n2CC2CCCN2)n1 (stereo unspecified),4 (active)
3,O=C(Nc1ccccc1)c1ccc(-c2cc3ccncc3cc2OC2CCNCC2)s1,0 (inactive)
4,O=C(NC1CC1)c1ccc(N2CCC(Cc3ccccc3)CC2)nc1,0 (inactive)
5,O=C(NCCc1ccn(-c2ccccc2)n1)C1CCCCC1,0 (inactive)
6,O=C(NCc1cc(Cl)cc(Cl)c1)c1c(C(F)(F)F)nc2ccccn12,0 (inactive)
7,Oc1c(I)cc(I)c2cccnc12,2 (active)
8,CC(C)C(Oc1cccc2ccccc12)C(=O)O (stereo unspecified),0 (inactive)
9,Cc1cc(O)nc(-n2nc(C)cc2C)n1,0 (inactive)
10,Cc1nc(-c2cccc(NCc3ccccc3)c2)[nH]c1C,0 (inactive)
11,COc1cc(CN2CCC3(C=Cc4ccccc43)CC2)cc2c1OCO2,1 (inactive)
12,NCCC(O)C(=O)N[C@@H]1C[C@H](N)[C@@H](OC2O[C@H](CN)[C@@H](O)[C@H](O)[C@H]2O)[C@H](O)C1OC1O[C@H](CO)[C@@H](O)[C@H](N)[C@H]1O (stereo partly specified),0 (inactive)
13,N=C(N)Nc1ccc(-c2ccc(-c3ccc(N=C(N)N)c(Cl)c3)o2)cc1Cl,0 (inactive)
14,CN1CCN(CCCOc2ncc(Nc3ncc(-c4ccc(C(F)(F)F)c(F)c4)nc3C(N)=O)cn2)CC1,3 (active)
15,NCC(=O)N1CCn2c(nc(-c3ccccc3)c2Nc2ccc3c(c2)OCO3)C1,0 (inactive)
16,O=C(c1ccc(NCCO)cc1)C1C[C@H]1c1ccc(Cl)cc1 (stereo partly specified),0 (inactive)
17,CC(=O)NCC1CN(c2ccc(-c3ccc(CNCc4cn[nH]n4)cc3)c(F)c2)C(=O)O1 (stereo unspecified),0 (inactive)
18,CCOc1ccc(-c2nc(NC(=O)CS(=O)(=O)c3ccccc3)sc2C)cc1,0 (inactive)
19,O=C(c1ccco1)N(CCCn1ccnc1)c1nc2c(Cl)cccc2s1,0 (inactive)

row,SMILES,phenotypic severity score
1,CN1CCC(c2cc(-c3ccncc3)c(-c3ccc(F)cc3)[nH]2)CC1,0 (inactive)
2,CCCn1c(NC(=O)c2ccc3ccccc3n2)nc2ccccc21,1 (inactive)
3,Nc1ncnc2c1ncn2C[C@@H](O)[C@@H](O)C(=O)O,0 (inactive)
4,CC(C)=CCC/C(C)=C\CNCCNC1C2CC3CC(C2)CC1C3 (stereo unspecified),4 (active)
5,COc1ccc2nc(C)cc(OCC(=O)NCc3ccccc3)c2c1,0 (inactive)
6,CN(C)c1cc(NC(=O)Nc2ccccc2)c2ccccc2n1,1 (inactive)
7,Cc1ccc(-c2nc(CN(Cc3ccccn3)C(C)C)cs2)o1,0 (inactive)
8,NC(=O)c1cc(Br)ccc1OCCOc1ccccc1,1 (inactive)
9,C[C@H]1c2cccc(O)c2C(=O)C2=C(O)[C@]3(O)C(=O)C(C(N)=O)=C(O)[C@@H](N(C)C)[C@@H]3[C@@H](O)[C@@H]21,0 (inactive)
10,Cc1nc(-c2ccccn2)nc(N(C)CCc2ccccc2)c1Cl,1 (inactive)
11,OC[C@H]1O[C@@H](n2c3ccc(Cl)cc3c3c(-c4cc5ccccc5o4)ncnc32)C(O)[C@H]1O (stereo partly specified),0 (inactive)
12,O=C(NCc1ccco1)N1CCN(Cc2ccc(Cl)s2)CC1,0 (inactive)
13,CC(=O)NCC1CN(c2ccc(-c3ccc(CO)cc3)c(F)c2)C(=O)O1 (stereo unspecified),0 (inactive)
14,CCC(C)NC(=O)c1ccc(NC(=O)C2(c3ccccc3)CCCC2)cc1 (stereo unspecified),0 (inactive)
15,Nc1ncc(Br)cc1-c1nc2cc(Cl)cnc2[nH]1,0 (inactive)
16,COc1ccc(C2=NN(C3CCCCCC3)C(=O)[C@@H]3CC=CC[C@H]23)cc1OCCCCOc1ccc(-c2nn[nH]n2)cc1,2 (active)
17,CC(C)(C)OC(=O)N1CCN(c2nccc(-c3ccc(-c4ccc(Cl)cc4)s3)n2)CC1,0 (inactive)
18,O=C(OCc1ccccc1)N1CCC(c2cc(-c3ccncc3)c(-c3ccc(F)cc3)[nH]2)CC1,0 (inactive)
19,CC(C)NCC(=O)Nc1cccc(C(=O)Nc2cccc(C(F)(F)F)c2)c1,0 (inactive)
